Assay outcomes (PubChem BioAssay)
Only some compounds are listed: those with a hit (about 4% of all), similar ones and a draw of the others.
UGM FP inh: inhibitors of M. tuberculosis UDP-galactopyranose mutase; P9WIQ1; purified UGM, fluorescence polarization probe displacement; actives 0.06% (n = 320,000); inhibition, % at 10 µM; in the data active means inhibition above about 10%, passing the limit was not always enough
Target sequence (P9WIQ1 whole entry, looked up): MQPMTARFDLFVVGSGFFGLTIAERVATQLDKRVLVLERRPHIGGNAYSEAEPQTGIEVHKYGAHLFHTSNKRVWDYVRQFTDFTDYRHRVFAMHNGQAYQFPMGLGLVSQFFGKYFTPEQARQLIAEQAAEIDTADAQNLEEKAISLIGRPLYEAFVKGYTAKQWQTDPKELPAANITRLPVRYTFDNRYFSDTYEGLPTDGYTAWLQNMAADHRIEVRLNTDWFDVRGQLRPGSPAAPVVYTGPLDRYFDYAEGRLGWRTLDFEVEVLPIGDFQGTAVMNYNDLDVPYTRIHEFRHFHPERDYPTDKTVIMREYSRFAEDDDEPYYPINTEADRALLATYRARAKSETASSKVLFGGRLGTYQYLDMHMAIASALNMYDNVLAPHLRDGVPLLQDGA
Mtb FBA inh: inhibits M. tuberculosis FBA enzyme. purified M. tuberculosis FBA, fluorescence read-out. inhibition, % at 1 µM. P9WQA3. actives 2.3% (n = 360,000)
Mtb bLac sens: beta-lactam sensitization of Mtb H37Rv. M. tuberculosis H37Rv growth with meropenem, percent inhibition. inhibition, % at 25 µM. actives 0.27% (n = 330,000). AID 434955; call rule not given here;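 further: growth measured after seven days incubation then overnight dye step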
GDH-TPI counter-1: counter-screen for M. tuberculosis FBA inhibitors: GDH-TPI coupled enzymes. inhibition, % at 4.8 µM. actives 1.2% (n = 360,000). GDH-TPI coupled enzyme counterscreen, NADH absorbance. AID 588335; in the data active means inhibition above about 30%
RecA splice inh: inhibitors of M. tuberculosis RecA intein splicing | cell-free RecA intein splicing, fluorescence | inhibition, % (concentration not given with the values) | actives 0.75% (n = 290,000) | AID 2221; in the data active means inhibition above about 30%
Rv3671c inh: inhibits the M. tuberculosis serine protease Rv3671c; AID 2606; actives 0.048% (n = 320,000); P9WHR9; inhibition, % at 5.96 µM; in the data active means inhibition above about 38%;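 further: extracellular domain of Rv3671c used as enzyme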
Mtb FBA confirm: Mtb FBA inhibition, confirmed | shares compounds with Mtb FBA inh | inhibition, % at 1 µM | purified M. tuberculosis FBA, fluorescence read-out | actives 78% (n = 5,600)
GDH-TPI counter-2: counter-screen for M. tuberculosis FBA inhibitors: GDH-TPI coupled enzyme inhibition; inhibition, % at 1 µM; GDH-TPI coupled enzyme counterscreen, fluorescence; actives 81% (n = 5,600); shares compounds with Mtb FBA inh; in the data active means inhibition above about 10%
Numbers stand for hits; 0 = inactive; ? = inconclusive; - = not tested or not shown; + = active, no number. Unless noted, no stated cut-off is given here; in the data, active means inhibition above about 27%; inactive means the rest.

SMILES	UGM FP inh	Mtb FBA inh	Mtb bLac sens	GDH-TPI counter-1	RecA splice inh	Rv3671c inh	Mtb FBA confirm	GDH-TPI counter-2
COc1ccccc1COCC(O)CN1CCN(S(=O)(=O)c2cccc(F)c2)CC1 (centres undefined)	0	0	0	0	-	0	-	-
O=S1(=O)CC(N2CCN(CCO)CC2)CN1Cc1ccccc1 (centres undefined)	-	0	-	-	-	-	-	-
Fc1ccc2nc(Nc3nc4cc5c(cc4s3)OCCO5)sc2c1	0	59.0	0	0	0	0	74.5	63.4
COc1ccc(CNCc2c(F)cccc2F)cc1OC	0	0	0	0	0	-	-	-
CN(CC(=O)Nc1ccc(Br)cc1)Cc1ccccc1	0	0	0	0	0	0	-	-
COc1ccccc1Cc1c(-c2ccc(OC)c(OC)c2)nc2ccc(C)cn12	-	45	-	-	-	-	119	94
Cc1cc(OCC(=O)NCC(O)c2ccccc2)c2c3c(c(=O)oc2c1)CCC3 (centres undefined)	0	0	0	0	0	0	-	-
COc1cc(N)c(C(=O)c2nccc3cc(OC)c(OC)cc23)cc1OC	0	0	0	0	0	0	-	-
Cc1cc(=O)oc2cc(OCC(=O)N3CCC(C(N)=O)CC3)ccc12	0	27	0	0	0	0	+	+
CN(Cc1ccccc1C#N)S(=O)(=O)c1cccs1	0	0	0	0	0	0	-	-
O=c1c(-c2nnc(SCc3ccc(Cl)cc3Cl)o2)cccn1Cc1ccccc1	0	52	0	0	0	0	43	23
c1csc(-c2nc3c4ccccc4c4ccccc4c3[nH]2)c1	0	58	0	0	0	0	+	+
Fc1cccc(CCNCc2ccccn2)c1	0	29.8	0	0	0	0	86.6	81.6
O=C(O)c1ccccc1CSc1nc2ccccc2[nH]1	0	0	0	0	0	0	-	-
COc1ccc(C(C(=O)NC2CCCC2)N(CCO)C(=O)Cn2nnc(-c3ccc(C)o3)n2)cc1OC (centres undefined)	0	0	0	0	0	0	-	-
O=C(Nc1ccc(-c2nc3ccccc3[nH]2)cc1)c1ccccc1NS(=O)(=O)c1ccc(F)cc1	0	87	0	31	0	0	+	+
Cc1ccc(C2NC(=O)c3c(sc4c3CCN(C)C4)N2)s1 (centres undefined)	0	45	0	0	0	0	69	71
O=C(COC(=O)c1cc(S(=O)(=O)N2CCOCC2)ccc1F)Nc1ccccc1C(F)(F)F	-	0	-	0	-	-	-	-
Cn1nc(-c2ccc(Cl)cc2)c2cc(C(=O)NCC3CCCO3)sc21 (centres undefined)	0	63	0	0	0	0	81	57
CCCC1NC(C(=O)O)Cc2c1[nH]c1ccccc21 (centres undefined)	0	29	0	0	0	-	36	35
CC1=CC=CC2=NC(=O)CC(C)(C(=O)N(CC(=O)NC3CCCC3)Cc3ccc(Cl)cc3)N12 (centres undefined)	0	105.6	0	0	0	0	+	+
COc1ccc(NC(=O)C2CCCN2C(=O)NC2CCCCC2)cc1 (centres undefined)	0	0	0	0	0	0	-	-
Cc1cccc(-c2oc3ccc(-c4ccc5c(c4)OCO5)cc3c2/C=C/c2ccc(N)cc2)c1	0	44	0	0	0	0	135	120
Cc1ccc(-n2c(-c3ccco3)nc3nc4ccccc4nc32)cc1F	0	32.9	0	0	0	0	77.4	62.5
COc1ccc(C2Nc3ccccc3C(=O)N2NS(C)(=O)=O)cc1 (centres undefined)	0	27	0	0	0	0	105	108
SMILES	UGM FP inh	Mtb FBA inh	Mtb bLac sens	GDH-TPI counter-1	RecA splice inh	Rv3671c inh	Mtb FBA confirm	GDH-TPI counter-2
CN(C(=O)Nc1ccc(Cl)c(Cl)c1)c1ccccc1C(=O)O	0	68	0	0	0	0	142	134
N#Cc1ccccc1COC(=O)c1cccnc1N	0	46.0	0	0	0	0	152.8	96.4
CCCCN(CC)CCNC(=O)c1cc2c(=O)n(CC)c3ccccc3c2s1	0	40	0	0	0	0	176	116
COc1ccccc1CNC(=O)c1ccccc1N	0	54	0	0	0	0	60	51
COCCOC(=O)C1=C(C)NC(=O)NC1c1c(Cl)nc2c(C)cccn2c1=O (centres undefined)	0	-	0	-	0	0	-	-
COc1cccc(/C=N/NC(=O)Cn2cnc3c2c(=O)n(C)c(=O)n3C)c1OC	0	30.4	0	0	0	0	0	0
O=C(C[n+]1ccc(-c2ccccc2)cc1)Nc1ccc([N+](=O)[O-])cc1	0	0	?	0	0	0	-	-
COc1ccc(CCNC(=O)C2CCN(C(=O)c3ccccc3)CC2)cc1	0	-	0	-	0	0	-	-
CC1CCCN(C(=O)CSc2nnc3ccccn23)C1 (centres undefined)	0	0	0	0	-	0	-	-
CC12CCC(C)(c3nc4ccccc4nc31)C2(C)C	0	0	0	0	0	0	-	-
N#Cc1nc(Cc2ccccc2)oc1N1CCCC1	0	0	0	0	0	0	-	-
O=C(N=C1SC2CS(=O)(=O)CC2N1c1ccc(Cl)cc1Cl)C1CC1 (centres undefined)	0	0	0	0	0	0	-	-
COc1cc(C(=O)N2CCN(c3ccccc3Cl)CC2)ccc1OCC(=O)N1CCOCC1	0	0	0	0	-	0	-	-
CCOc1ccccc1NC(=O)CSc1nc2nc(-c3cccs3)cc(C(F)(F)F)c2c(=O)[nH]1	0	58	0	0	0	0	73	50
COc1ccc(-c2ccc(-c3noc(C)n3)c(OC)n2)cc1	0	74	0	0	0	0	93	88
C=CCc1cccc(C=Nc2cc(Br)ccc2O)c1O	0	0	0	0	0	0	-	-
CCCc1cc(=O)oc2cc(C)cc(OCC(=O)NC(Cc3ccc(Cl)cc3)C(=O)O)c12 (centres undefined)	0	70	0	0	0	0	0	0
CC(C)=CCOc1ccc2c(C)c(CCC(=O)N3C[C@H]4C[C@@H](C3)c3cccc(=O)n3C4)c(=O)oc2c1C	-	82.3	-	0	-	-	101.6	92.1
CCOC(=O)N1CC=C2C(C#N)=C(N)C(C#N)(C#N)[C@H](c3cccs3)C2C1 (some centres undefined)	0	0	0	0	0	0	-	-
Cc1ccc(/C=C/C(=O)Nc2ccc(S(=O)(=O)Nc3ncccn3)cc2)cc1	0	0	0	0	0	0	-	-
COC(=O)c1cc(-c2ccc(OC)cc2F)nc2nc(SC)[nH]c(=O)c12	0	27	0	0	0	0	+	+
CC(C)NC(=O)CN(C(=O)CCC(=O)Nc1nccs1)c1ccc(C(C)C)cc1	0	0	0	0	0	0	-	-
O=C(Nc1cccc(C(F)(F)F)c1)c1cc2c(s1)-c1ccccc1OC2	0	0	0	0	0	0	-	-
Cc1c(O)ccc2c3c(c(=O)oc12)CCC(C)C3 (centres undefined)	0	103	0	0	0	0	+	+
COc1ccc(S(=O)(=O)NNC(=O)c2ccccc2-n2cccc2)cc1	0	0	0	0	0	0	-	-
COc1cccc2c(=O)c3ccoc3n(C)c12	0	40	0	0	0	0	75	57
